# Source: PubChem BioAssay
# AmpC inh no detg: qHTS Inhibitors of AmpC Beta-Lactamase (assay without detergent); AmpC nitrocefin hydrolysis, absorbance 480 nm, 0.0001% Triton; AID 485341, 2010; Potency, µM (top dose mostly 57.1 µM), for the others: top-dose activity change, negative = inhibition, most hits filed as inhibitors; hit rate 0.52% among 330,000; P00811;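 note: plate controls were no compound for no effect and no enzyme for full effect; nearly all actives have a fitted effect of over 20% in size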
# Target sequence (P00811 whole entry, looked up): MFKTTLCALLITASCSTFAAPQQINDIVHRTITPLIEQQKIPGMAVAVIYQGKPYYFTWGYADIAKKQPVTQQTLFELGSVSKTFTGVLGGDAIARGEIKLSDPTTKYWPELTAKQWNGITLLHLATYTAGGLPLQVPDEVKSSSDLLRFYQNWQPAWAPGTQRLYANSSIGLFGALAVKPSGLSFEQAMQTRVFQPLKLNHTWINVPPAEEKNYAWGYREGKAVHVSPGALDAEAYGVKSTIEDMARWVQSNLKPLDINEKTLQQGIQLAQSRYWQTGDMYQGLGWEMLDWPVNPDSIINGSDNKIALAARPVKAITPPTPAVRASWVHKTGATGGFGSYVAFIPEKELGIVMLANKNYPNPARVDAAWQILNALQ
#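 AmpC (5.3 nM in the dispensed reagent) in 20 mM phosphate pH 7.0 with 0.01% (detergent screen) or 0.0001% Triton X-100 was preincubated with compounds for 15 min at room temperature. Nitrocefin was then added from an 800 uM solution, and hydrolysis was followed at 480 nm.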
# AmpC inh detg: qHTS Inhibitors of AmpC Beta-Lactamase (assay with detergent). P00811. AmpC hydrolysis of nitrocefin, absorbance 480 nm, 0.01% Triton. Potency, µM (highest dose often 114 µM), inactives show at the highest dose activity change, negative = inhibition, usual class: inhibitors. hit rate 0.041% among 370,000. AID 485294, 2010;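 note: 0% = no-compound wells and -100% = no-enzyme wells; nearly all actives have a fitted effect of over 25% in size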
#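 AmpC (5.3 nM in the dispensed reagent) in 20 mM phosphate pH 7.0 with 0.01% (detergent screen) or 0.0001% Triton X-100 was preincubated with compounds for 15 min at room temperature. Nitrocefin was then added from an 800 uM solution, and hydrolysis was followed at 480 nm.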
# MARV entry inh: qHTS for inhibitors of binding or entry into cells for Marburg Virus | Potency, µM (top dose mostly 37.8 µM), inactives show at the top dose activity change, negative = inhibition, actives largely listed as inhibitors | Marburg virus pseudotyped entry inhibition, cell reporter | hit rate 1.8% among 300,000; calls by dose curve; tested in HEK293 cells
# LASV entry inh: qHTS for Inhibitors of binding or entry into cells for Lassa Virus; Potency, µM (doses to about 37.9 µM), for the others: at the highest dose activity change, negative = inhibition, most hits filed as inhibitors; Lassa virus pseudotype entry inhibition, cell reporter; hit rate 1.2% among 300,000; calls by dose curve; tested in HEK293 cells; note: nearly all actives have a fitted effect of over 50% in size
# AMA1-RON2 inh: qHTS for Inhibitors of AMA1-RON; Towards Development of Antimalarial Drug Lead: Primary Screen; hit rate 0.2% among 360,000; Plasmodium falciparum AMA1 (3D7) - RON2 peptide interaction; AID 720542, 2013; AlphaScreen AMA1-biotinylated RON2 peptide binding; Potency, µM (doses to about 58.2 µM), without a hit: top-dose activity change, negative = inhibition, actives largely listed as inhibitors;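 note: 0% = vehicle wells and -100% = peptide control; nearly all actives have a fitted effect of over 45% in size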
#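 AMA1 (3D7) with his tag at 25 nM final met compounds first, then biotinylated RON2 peptide at 25 nM; detection used donor plus acceptor beads, 10 µg/mL apiece, read by AlphaScreen after 30 min at room temperature.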
# Active calls of the source: *; ? = inconclusive; . = not tested or not shown; ! = not active in a repeat; [ ] = another dose, or the depositor's remark. Compounds with a hit are over-represented: about 2.3% of the library has one in this group of screens. Unless noted, calls come from the whole dose curve; as a rule, active = well fitted curve in the direction sought with a large enough effect; inconclusive = small, poorly fitted or top-dose-only effect, or another doubt; inactive = no such curve, though single readings can be large; an effect the other way counts as inactive or inconclusive. Unless noted, % is set by controls: 0 for no effect and ±100 for the full control effect; potency is the fitted concentration of half-maximal effect.
SMILES,AmpC inh no detg,AmpC inh detg,MARV entry inh,LASV entry inh,AMA1-RON2 inh
FC(F)(F)C1CCC(c2nnc(C3CCCCN3)c(C3=NCCCC3)n2)NC1 (configuration not stated),.,.,16%,.,.
O=C(Cc1cccc2ccccc12)Nc1ccccc1C(=O)O,-43%,3%,15µM*,?,-5%
CCCCCCCCCCCCCCCC(=O)OC(CC(=O)O)C[N+](C)(C)C (configuration not stated),228%,0%,22µM*!,?,2%
COc1cc(Nc2nc(-c3ccccc3)c3cc(C)ccc3n2)cc(OC)c1OC,20%,?,?,?,-26%
O=c1c2cc(NC(=S)NCCCN3CCC(Cc4ccccc4)CC3)ccc2nc2n1CCCCC2,97%,-3%,7.1µM*,?,-6%
O=C(N/N=C/c1cc(Br)ccc1O)c1cccc(N2CCCC2=O)c1,-54%,?,23µM*,?,73%
COc1ccc(NC2=NCC(Cc3ccc(Br)cc3)S2)cc1 (configuration not stated),-21%,6%,?,?,18µM*
COc1ccc(NS(=O)(=O)c2cccc(NC(=O)C34CCC(CC3)C4)c2)cc1,-34%,?,?,12µM*,7%
O=C(NCc1ccco1)c1cccc2ccccc12,-23%,?,10%,1%,-1%
COc1ccc2sc(N(CCCN(C)C)C(=O)c3ccc(S(=O)(=O)N4CCc5ccccc5C4)cc3)nc2c1,240%,0%,?,3.5µM*,?
Cc1ccc2nc(-c3cc(-c4ccccc4)no3)cn2c1,-25%,-1%,?,0.89µM*,-12%
COc1ccc(CCNC(=O)CCc2cn(Cc3ccc(F)cc3)c3ccccc23)cc1OC,.,0%,.,?,.
COc1ccc(NC(=O)c2ccc(CNS(=O)(=O)c3ccc4c(c3)C(C)(C)C(=O)N4C)cc2)cc1,.,3%,.,?,.
COc1ccc(/C=N/Nc2nccnc2Cl)cc1,-10%,?,?,8.2µM*,13%
c1ccc(CCNc2ccccn2)nc1,.,.,7%,4%,-5%
O=c1cc2c(=O)oc3cc(O)c(O)oc3c2c(O)c1O,-15%,-5%,?,?,10µM*
COc1ccccc1-c1cn[nH]c1-c1ccc(OCc2ccc(F)cc2)cc1O,7.1µM*,4%,.,.,77%
COc1ccc(CN2CCC(Cc3ccccc3)CC2)cc1OC,-2%,-15%,.,.,-24%
Cc1cc(C)nc(SCC(=O)Nc2ncc(Cc3cccc(Cl)c3)s2)n1,2.8µM*,-10%,-36%,?,5%
CC(=O)c1c(NC(=O)c2ccccc2)[nH]c(-c2ccccc2)nc1=S,22µM*,?,3%[46.1 µM],-3%[46.1 µM],93%
CN(C)CCCn1c(SCC(=O)Nc2nc(-c3cccc(Br)c3)cs2)nc2ccccc2c1=O,82%,5%,11µM*,?,-1%
COC(=O)C1=C(C(=O)OC)[C@@H]2Nc3ccccc3[C@@]23C[C@@H](C(=O)OC)N(C(=O)Nc2ccccc2F)C3=N1,.,.,-9%[14.2 µM],.,.
CCC(=O)NC(C)C(c1cccs1)N1CCN(Cc2ccccc2)CC1 (configuration not stated),45µM*,?,.,.,13%
CC(=O)Nc1ccc(NC(=S)NC(=O)/C=C/c2ccc(Cl)cc2)cc1,-11%,0%,?,-10%,7%
Cc1ccc2sc(N(CCCN(C)C)C(=O)c3ccc(S(=O)(=O)N(C)C4CCCCC4)cc3)nc2c1C,-49%,-1%,?,13µM*,?
SMILES,AmpC inh no detg,AmpC inh detg,MARV entry inh,LASV entry inh,AMA1-RON2 inh
Cc1[nH][nH]c(=O)c1C(c1c(C)[nH][nH]c1=O)c1cn(Cc2ccc(Cl)c(Cl)c2)c2ccccc12,-59%,-5%,8.2µM*,?,17%
CCN(c1ccccc1)S(=O)(=O)c1ccc(OC)c(NC(=O)Cc2ccccc2OC)c1,-15%,?,.,.,-6%
C=CCn1c(=NC(=O)C2CCCCC2)sc2cc(NC(C)=O)ccc21,4µM*,?,.,.,-5%
Cc1cccc(Oc2ccccc2NC(=O)CSCC(=O)Nc2cc(C)on2)c1,-4%,-14%,3.5µM*,?,-14%
Cc1nc(-c2ccc(C(=O)Nc3ccc(F)cc3)cc2)cs1,-26%,0%,6.3µM*,?,-8%
CC1CN(CCCCSc2ccccc2)CC(C)O1 (configuration not stated),-5%,?,.,.,-7%
CCCCC(=O)/C=C/n1c2c(oc1=S)CCCC2,.,.,18µM*,.,.
COc1cc(C(=O)Nc2nc(-c3ccc(Cl)cc3)c(C)s2)ccc1OCC(=O)Nc1ccc(F)cc1,-20%,-1%,?,10µM*,4%
Cc1ccc(S(=O)(=O)N(CC(=O)N2CCCCCC2)c2ccccc2F)cc1,39%,-2%,11%[46.1 µM],10µM*,-4%
COc1ccc(CNc2nc3ccccc3n2CCN2CCOCC2)cc1,-17%,2%,-13%,14%,19%
Cc1cccc(CS(=O)(=O)c2ncc(Cl)c(C(=O)Nc3nc4ccc(F)cc4s3)n2)c1,.,10%,2%[46.1 µM],?,.
CCCCNc1nc(-c2ccccc2)c(C(=O)OCC)cc1C#N,15%,-8%,?,11µM*,202%
COC(=O)C1=C(C(=O)OC)[C@@H]2N(Cc3ccccc3)c3ccccc3[C@@]23C[C@@H](C(=O)OC)N(C(=O)NCCBr)C3=N1,.,.,8%[14.2 µM],.,.
